NPC1 prom act – qHTS Assay for NPC1 Promoter Activators | Potency, µM (titrated, usually from 9.22 µM), most hits filed as activators | Huh7 NPC1 promoter luciferase reporter, 24 h | AID 485313, 2010 | hit rate 2.4% among 320,000; also: nearly all actives have a fitted effect of over 60% in size
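Stable NPC1-promoter luciferase Huh7 line; cpd (DMSO) 24 h, 37 °C, 5% CO2; Amplite luciferase reagent 10 min RT; luminescence readout. qHTS format.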
ELG1 DNA repair – qHTS screen for small molecules that inhibit ELG1-dependent DNA repair in human embryonic kidney (HEK293T) cells expressing luciferase-tagged ELG1; HEK293T ELG1-luciferase reporter, luminescence, 16 h; DNA damage induced by 5-fluorouridine; Potency, µM (series often up to 46.1 µM), most hits filed as inhibitors; hit rate 2.3% among 330,000; AID 504467, 2011; also: nearly all actives have a fitted effect of over 55% in size
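DMSO vehicle served as the neutral condition. Each well held 2,000 cells given 5-fluorouridine plus compound; after 16 hr at 37 °C/5% CO2, ONE-Glo was added and luciferase measured 30 min later.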
SMN2 splice up – qHTS Assay for Enhancers of SMN2 Splice Variant Expression; HEK293 SMN2-luciferase splicing reporter, luminescence, 30-36 h; Potency, µM (series often up to 46.1 µM), most hits filed as activators; hit rate 2.8% among 210,000; AID 1458, 2008; also: nearly all actives have a fitted effect of over 55% in size
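HEK293 cells carry an SMN2 minigene-luciferase reporter in which exon 7 inclusion puts luciferase in frame. Cells were seeded at 2000 cells/well, attached for 10-12 hours, then exposed to compounds for 30-36 hours at 37C before ONE-Glo luminescence.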
Rab9 prom act – qHTS Assay for Rab9 Promoter Activators; Huh7 Rab9 promoter-luciferase reporter, luminescence, 24 h; Potency, µM (top dose mostly 9.22 µM), hits mostly activators; hit rate 2.8% among 320,000; AID 485297, 2010; also: nearly all actives have a fitted effect of over 60% in size
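Luminescence from Amplite-detected luciferase (10 minutes, ambient) reports Rab9 promoter activation. Before that, stable Rab9-luciferase Huh7 cells (1500/well, reduced-serum OP-MEM I plus 10% FBS) were exposed to compound for 24 hours at 37C.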
FLuc modulator – qHTS profiling assay for firefly luciferase inhibitor/activator using purifed enzyme and Km concentrations of substrates (counterscreen for miR-21 project). hit rate 6.9% among 360,000. AID 588342, 2011. purified FLuc, Km substrates, luminescence inhibition. Potency, µM (highest dose often 57.5 µM), most hits filed as inhibitors. Luciferin 4-monooxygenase (Photinus pyralis), P08659; also: nearly all actives have a fitted effect of over 55% in size
Target sequence (P08659 whole entry, looked up): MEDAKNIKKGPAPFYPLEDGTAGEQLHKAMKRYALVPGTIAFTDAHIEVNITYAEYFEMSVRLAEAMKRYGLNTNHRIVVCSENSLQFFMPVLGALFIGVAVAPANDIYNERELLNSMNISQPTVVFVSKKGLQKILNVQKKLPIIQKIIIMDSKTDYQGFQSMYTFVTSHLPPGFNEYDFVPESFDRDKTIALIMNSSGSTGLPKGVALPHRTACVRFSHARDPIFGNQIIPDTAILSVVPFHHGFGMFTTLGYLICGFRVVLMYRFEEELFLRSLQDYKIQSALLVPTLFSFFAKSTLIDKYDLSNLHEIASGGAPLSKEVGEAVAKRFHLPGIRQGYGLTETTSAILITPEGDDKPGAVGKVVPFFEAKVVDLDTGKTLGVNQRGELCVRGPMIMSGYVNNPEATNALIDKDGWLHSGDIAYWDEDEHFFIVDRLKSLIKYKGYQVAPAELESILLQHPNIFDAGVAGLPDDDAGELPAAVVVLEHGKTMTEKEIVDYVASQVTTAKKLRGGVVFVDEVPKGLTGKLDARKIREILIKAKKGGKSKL
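Purified P. pyralis luciferase (10nM final) with 10uM D-luciferin and 10uM ATP (Km levels) in 50mM Tris acetate pH 7.5, 10mM Mg acetate, 0.01% Tween-20, 0.05% BSA; qHTS 6-point titration, ~60 µM downward; luminescence read.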
ELG1 genotoxic – qHTS screen for small molecules that induce genotoxicity in human embryonic kidney (HEK293T) cells expressing luciferase-tagged ELG1. Potency, µM (top dose mostly 46 µM), actives largely listed as activators. HEK293T ELG1-luciferase reporter, luminescence, 16 h. hit rate 1.3% among 330,000. AID 504466, 2011; also: nearly all actives have a fitted effect of over 60% in size
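Luminescence read-out: rising ELG1-luciferase signal, reflecting elevated ELG1 protein under genetic stress, flags genotoxic compounds. Cells were treated for 16 hr at 37 °C before ONE-Glo detection.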
Hits are given with their value; [ ] = remark or other dose. Hits are enriched below; roughly 9.3% of the tested compounds scored in any of these assays. Calls follow the shape of the dose curve; as a rule, active = well fitted curve in the direction sought with a large enough effect; inconclusive = small, poorly fitted or top-dose-only effect, or another doubt; inactive = no such curve, though single readings can be large; an effect the other way counts as inactive or inconclusive.

Screening N#Cc1c(-c2ccccc2Cl)noc1/C=C/Nc1ccc(C(=O)O)cc1 returned NPC1 prom act inactive, ELG1 DNA repair inactive, Rab9 prom act inactive, FLuc modulator 24µM and ELG1 genotoxic inactive.
Cc1ccc(/C=C/C(=O)N2CCCC(C)C2)cc1 (configuration not stated) was read as NPC1 prom act 1.26µM, ELG1 DNA repair inconclusive, SMN2 splice up 1.12µM, Rab9 prom act 2.24µM, FLuc modulator 3.01µM and ELG1 genotoxic 9.2µM.
`O=C(CCCN1C(=O)/C(=C/c2ccccc2Cl)SC1=S)NNC(=O)c1ccncc1` gave NPC1 prom act inactive, ELG1 DNA repair inconclusive, Rab9 prom act inactive, FLuc modulator 15.1µM and ELG1 genotoxic inactive.
`O=C(Nc1nnc(C2CC2)s1)C1CCCCC1` gave NPC1 prom act inactive, ELG1 DNA repair inconclusive, Rab9 prom act inactive, FLuc modulator inactive and ELG1 genotoxic inactive.
`Cc1cnc(NC(=O)CSc2ccc(Cl)cc2)s1` gave NPC1 prom act inactive, ELG1 DNA repair inactive, SMN2 splice up inactive, Rab9 prom act inactive, FLuc modulator inconclusive and ELG1 genotoxic inactive.
`Cc1c(C(=O)Nc2cccnc2)oc2ccc(Br)cc12` gave NPC1 prom act inconclusive, ELG1 DNA repair inconclusive, Rab9 prom act 3.16µM, FLuc modulator 2.69µM and ELG1 genotoxic 18.3µM.
Screening C=C1C2CC[C@]3(CCC4[C@@]5(C)CCC[C@@]4(CN(CCO)C5)[C@@H]3C2)[C@@H]1O (some centres not stated) returned SMN2 splice up inactive.
`COc1ccc(CC(=O)Nc2ccc(S(=O)(=O)Nc3onc(C)c3C)cc2)cc1OC` gave NPC1 prom act inactive, ELG1 DNA repair inactive, Rab9 prom act inactive, FLuc modulator inactive and ELG1 genotoxic inactive.
CCCOc1ccc(-c2cc(C(=O)NCC3CCCO3)c3ccccc3n2)cc1 (configuration not stated) was read as NPC1 prom act inactive, ELG1 DNA repair inconclusive, SMN2 splice up inactive, Rab9 prom act inactive, FLuc modulator 3.01µM and ELG1 genotoxic inactive.
COc1ccc2nc(SCC(N)=O)[nH]c2c1 was read as NPC1 prom act inactive, ELG1 DNA repair inactive, SMN2 splice up inactive, Rab9 prom act inactive, FLuc modulator inactive and ELG1 genotoxic inactive.
COc1ccccc1Nc1nc2c(s1)CCC2 was read as NPC1 prom act inactive, ELG1 DNA repair inconclusive, SMN2 splice up inactive, Rab9 prom act inactive, FLuc modulator 15µM and ELG1 genotoxic inactive.
Screening Cn1c(CNC(=O)CNS(=O)(=O)c2ccc(Br)cc2)cc(=O)n(C)c1=O returned NPC1 prom act inactive, ELG1 DNA repair inactive, Rab9 prom act inactive, FLuc modulator inactive and ELG1 genotoxic inactive.
`BrCCOCCOc1ccc2ccccc2c1` gave NPC1 prom act inconclusive, ELG1 DNA repair inconclusive, SMN2 splice up inconclusive, Rab9 prom act inconclusive, FLuc modulator 15µM and ELG1 genotoxic inconclusive.
For CCc1c(C)nc2[nH]nc(-c3ccccc3)n2c1=O the results were NPC1 prom act inactive, ELG1 DNA repair inconclusive, Rab9 prom act inactive, FLuc modulator 21µM and ELG1 genotoxic inconclusive.
For O=C(O)c1cc2c(s1)CCCC2 the results were NPC1 prom act inactive, ELG1 DNA repair inactive, SMN2 splice up inactive, Rab9 prom act inactive, FLuc modulator inactive and ELG1 genotoxic inactive.
Screening COC(=O)N1C(C)=Cc2ccccc2C1C/C(C)=C/C(C)=O (configuration not stated) returned SMN2 splice up inactive.
For O=C(O)c1cc(NC(=O)c2ccc(Cl)c([N+](=O)[O-])c2)cc(C(=O)O)c1 the results were NPC1 prom act inactive, ELG1 DNA repair inactive, SMN2 splice up inactive, Rab9 prom act inactive, FLuc modulator inactive and ELG1 genotoxic inconclusive.

Screening data as filed in PubChem.
